Screening data deposited in PubChem BioAssay by National Center for Advancing Translational Sciences (NCATS).
IL-1B inflam inh: inhibitors of inflammasome signaling (IL-1 beta secretion) | activity change, % at 57.5 µM | actives 4.7% (n = 360,000) | THP-1 LPS/ATP IL-1B secretion, AlphaLISA, 16 h; stronger effect = lower value; in the data active means activity change below about -50%; inconclusive means mostly about -30% to -49%
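Secreted IL-1B measured by AlphaLISA bead assay after 16 h compound exposure of THP-1 cells; compounds (final up to 57.5 uM) added 1 h before LPS (250 ng/mL) and ATP (1.25 mM) stimulation; lower signal means less secretion.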
VP16 counter: counter-screen for ROR gamma inhibitors: Gal4-VP16 reporter. actives 3.5% (n = 310,000). Potency, µM (series often up to 53.6 µM), for the others: at the top dose activity, negative = inhibition, hits mostly inhibitors. Drosophila S2 Gal4-VP16 UAS-luciferase, luminescence, 20 h;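 further: Gal4-VP16 expression switched on by copper sulfate through the metallothionein promoter; potency means the concentration at half of the fitted maximal effect; nearly all actives have a fitted effect of over 50% in size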
TDP1 cell CPT: growth inhibition of DT40 Tdp1-/-;hTDP1 cells with camptothecin (screen for TDP1 inhibitors) | chicken DT40 Tdp1-/-;hTDP1 cells + 20 nM CPT, ATP luminescence, 48 h | Potency, µM (titrated, usually from 46.2 µM), inactives show at the top dose activity change, negative = growth inhibition, usual class: inhibitors | actives 12% (n = 420,000); further: potency means the concentration at half of the fitted maximal effect; nearly all actives have a fitted effect of over 55% in size
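Chicken DT40 Tdp1-/- cells stably complemented with human TDP1 were seeded at 400 cells/well in medium containing 20 nM camptothecin, exposed to pin-transferred compounds, and grown at 37 °C for at least 48 hr. Viability was read as ATP luminescence.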
TDP1 cell noCPT: qHTS for Inhibitors of human tyrosyl-DNA phosphodiesterase 1 (TDP1): qHTS in cells in absence of CPT. actives 15% (n = 420,000). Potency, µM (doses to about 46.2 µM), without a hit: top-dose activity change, negative = growth inhibition, hits mostly inhibitors. AID 686978, 2013. DT40 Tdp1-/- hTDP1 cells, no CPT, ATP luminescence, 48 h; further: potency means the concentration at half of the fitted maximal effect; nearly all actives have a fitted effect of over 55% in size
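Seeded 400 DT40-hTDP1 cells/well (vehicle DMSO, no 20 nM CPT); pinned compounds; ≥48 hr at 37 °C; CellTiter-Glo luminescence as viability measure.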
LDHA inh: inhibitors of human lactate dehydrogenase A | P00338 | purified LDHA, NADH/diaphorase-resazurin fluorescence; stronger effect = lower value | activity change, % (values are at about 110 or 230 µM) | actives 0.15% (n = 480,000) | AID 1347041; in the data active means activity change below about -30%; inconclusive means mostly about -25% to -30%;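 further: plate controls were DMSO wells for no effect and wells without enzyme for full effect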
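Enzyme activity of human lactate dehydrogenase 5 (2 nM; 0.06 mM NADH, 0.2 mM pyruvate, 5 min, RT) is measured via a resazurin/diaphorase fluorescence readout of residual NADH.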
RORg inh: blocks mouse ROR gamma transcriptional activity | AID 2551 | Drosophila S2 Gal4-RORgamma UAS-luciferase reporter, 20 h | actives 5.4% (n = 310,000) | Potency, µM (highest dose often 53.6 µM), for inactives: top-dose activity change, negative = inhibition, most hits filed as inhibitors | P51450; further: potency means the concentration at half of the fitted maximal effect; nearly all actives have a fitted effect of over 60% in size
Target sequence (P51450 whole entry, looked up, the tested form may be a part): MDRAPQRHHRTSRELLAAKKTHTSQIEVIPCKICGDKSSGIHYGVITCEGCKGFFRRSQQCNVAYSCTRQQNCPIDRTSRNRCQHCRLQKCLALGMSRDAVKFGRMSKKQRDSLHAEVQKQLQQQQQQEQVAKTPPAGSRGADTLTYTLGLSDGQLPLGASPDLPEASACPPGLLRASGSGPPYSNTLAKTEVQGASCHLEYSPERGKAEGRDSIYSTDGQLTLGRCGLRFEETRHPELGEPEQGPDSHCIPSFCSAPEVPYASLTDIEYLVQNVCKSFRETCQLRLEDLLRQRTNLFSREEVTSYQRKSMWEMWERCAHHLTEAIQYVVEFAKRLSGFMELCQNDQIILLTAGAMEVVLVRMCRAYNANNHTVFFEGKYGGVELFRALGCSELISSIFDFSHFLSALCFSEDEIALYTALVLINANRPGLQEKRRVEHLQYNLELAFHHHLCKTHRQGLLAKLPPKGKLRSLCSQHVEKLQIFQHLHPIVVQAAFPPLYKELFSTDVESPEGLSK
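Using a luciferase readout, inhibitors were identified by reduced reporter activity in Drosophila cells coexpressing a copper-inducible Gal4–ROR gamma fusion and UAS-driven Photinus luciferase, incubated 20 hr after 700 uM copper sulfate.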
The depositor's hits bear a star; ? = inconclusive; . = no result shown; [ ] = another dose, or the depositor's remark. A selection: hits, their analogues and other compounds. The true share with any hit is near 18%. Unless noted, the call rests on the fitted dose curve; in most records, active means well fitted curve in the direction sought with a large enough effect; inconclusive means small, poorly fitted or top-dose-only effect, or another doubt; inactive means no such curve, though single readings can be large; an effect the other way counts as inactive or inconclusive. Unless noted, on the % scale 0 is the no-effect control and ±100 the full control effect.

SMILES	IL-1B inflam inh	VP16 counter	TDP1 cell CPT	TDP1 cell noCPT	LDHA inh	RORg inh
CC1=C(C#N)C(c2ccccc2C(F)(F)F)C(C#N)=C(C)N1	.	.	.	.	-2	.
COc1ccccc1/C=C/c1nc(C#N)c(NCc2ccco2)o1	.	.	.	.	-2	.
CC(C(=O)NC(=O)NC12CC3CC(CC(C3)C1)C2)N1CCN(c2oc(-c3ccco3)nc2C#N)CC1 (stereo unspecified)	.	.	.	.	-7	.
COc1cccc(-n2c(-c3ccco3)nc3c(cnn3-c3ccccc3C)c2=O)c1	.	.	21µM*	18µM*	4	.
S=C(NC1CCCC1)N1CCN(c2ccc(Cl)cc2)CC1	?	-17%[10 µM]	15%	?	-10	-36%
Cn1cc(CNC(=O)c2cc(COc3ccc4c(c3)CCCC4)on2)cn1	-8	-7%	?	15µM*	-6	?
Cc1ccc(-c2nc3ccc(Cl)cn3c2Cc2cccc(F)c2)cc1	-14	.	21µM*	?	-4	.
N#Cc1c(Cl)nc(N/N=C/c2ccccc2)c(Cl)c1Cl	-18	5µM*	9%	0%	-12	8.9µM*
O=C(/C=C\c1cn(-c2ccccc2)nc1-c1ccccc1)Nc1nccs1	-9	?	15µM*	?	-7	?
Cc1cc(Oc2ccc(Cl)cc2)nc(-c2ccccn2)n1	46	5.6µM*	5.2µM*	5.2µM*	-7	0.63µM*
COc1ccc(C(=O)c2ccc(OC)c(N)c2)cc1N	4	-9%	-4%	3%	0	1.4µM*
C/C=C1\COC(C(=O)NCc2ccncc2)(C(F)(F)F)C=C1C=C1CCCCC1 (stereo unspecified)	95	?	?	?	-3	16µM*
Cc1nc(N/N=C/c2ccc(Br)cc2)cc(N2CCOCC2)n1	-18	-6%	7.3µM*	?	-2	?
CCOc1ccc(-c2cc(C(=O)N3CCN(C)CC3)c3ccccc3n2)cc1	-3	?	?	?	-2	30%
Cc1ccc(-c2cc(C(=O)NC3CC3)c3ccccc3n2)o1	.	.	.	.	-12	.
COc1ccc2c(c1)-c1nc(-n3ncc(C(=O)N(C)C(C)c4ccon4)c3C3CC3)ncc1CC2 (stereo unspecified)	.	.	-20%[9.04 µM]	?	.	.
O=C1OC(c2ccccc2)=N/C1=C/c1cccc(OC(=O)c2cccs2)c1	-52*	.	-3%	-30%	2	.
COc1ccc(NC(=O)C23CC4CC(C2)CC(n2cnc(Br)n2)(C4)C3)c(OC)c1	31	-41%	?	?	1	5.6µM*
Cc1ccc(C(=O)N/C(=C\c2ccco2)C(=O)O)cc1	.	.	.	.	11	.
CN1CCc2c(sc(NC(=O)C3CCCCC3)c2C(N)=O)C1	-21	0%	16%	1%	-14	-10%
O=C(O)c1ccc2cc(C(=O)O)[nH]c2c1	.	.	.	.	0	.
O=S(=O)(NCC(c1ccco1)N1CCc2ccccc2C1)c1ccc(Br)cc1 (stereo unspecified)	-26	.	?	?	-1	.
COC(=O)COc1ccc2c(=O)c(Oc3cc(C)ccc3C)coc2c1	.	.	.	.	2	.
O=C1CCCC2=C1C(c1ccccc1F)n1nnnc1N2 (stereo unspecified)	.	.	.	.	0	.
CN(C)C(CNC(=O)Cc1c[nH]c2ccccc12)c1ccccc1 (stereo unspecified)	.	.	.	.	-5	.
SMILES	IL-1B inflam inh	VP16 counter	TDP1 cell CPT	TDP1 cell noCPT	LDHA inh	RORg inh
CCC1CCCCN1CCCNC(=O)c1ccc2c(c1)sc1nc(-c3ccc(F)cc3)cn12 (stereo unspecified)	.	.	4.1µM*	2.6µM*	-2	.
Cc1cc2nc(-c3ccc(F)cc3)c(CC(C)(C)C)n2c(C)c1Br	42	.	26µM*	21µM*	-4	.
Cc1ccc(-c2cc(C(=O)N3CCOCC3)c3ccccc3n2)o1	6	.	?	18µM*	5	.
Cc1ccc(NC(=O)CCn2c(=O)oc3cc(S(=O)(=O)N4CCCC4)ccc32)cc1C(F)(F)F	.	.	.	.	2	.
O=C(O)CN1C(=O)/C(=C/c2ccc(N3CCCCC3)o2)SC1=S	7	-1%	?	23µM*	3	-16%
Cc1cc(C)cc(C(=O)Nc2ccc(-c3cn4cccnc4n3)cc2)c1	.	.	?	9.2µM*	3	.
O=C(CN1CCN(c2ccccn2)CC1)Nc1ccc(Cl)c(C(F)(F)F)c1	-9	-28%	18µM*	18µM*	-4	?
CCCCn1c(=O)[nH]c(=O)c2c1nc(CSc1nccn1-c1cccc(C)c1)n2C	.	.	.	.	3	.
COCC(C)NC(=O)c1cc2cc(N(C)S(=O)(=O)c3ccc(C)cc3)ccc2s1 (stereo unspecified)	.	.	.	.	5	.
CCOC(=O)N1CCN(C(=O)c2ccccc2N(Cc2ccccc2)S(=O)(=O)c2ccccc2)CC1	8	20%	21µM*	21µM*	0	-25%
CCN1CCc2c(sc(-n3cccc3)c2C(C)NC(=O)Nc2ccc(Br)cc2)C1 (stereo unspecified)	.	.	16µM*	13µM*	2	.
CN(CCC#N)c1ccc(C=C(C#N)c2ccc(Br)cc2)cc1	-20	.	?	?	2	.
O=C(CN1CCN(C(=O)c2ccco2)CC1)Nc1cccc(S(=O)(=O)N2CCCC2)c1	21	.	-9%	0%	-4	.
Cc1cccc(C(=O)Nc2ccc3nc(SCC(=O)N4CCCC4)sc3c2)c1	.	.	?	16µM*	6	.
CCOC(=O)c1cn(Cc2ccccc2)c2cc(C)nn2c1=O	11	0%	2%	-23%	-7	-10%
CC(=O)c1cccc(NCC(=O)Nc2cccc(S(=O)(=O)N3CCCCC3)c2)c1	-6	.	?	?	-2	.
CCc1ccc(S(=O)(=O)Nc2ccc3oc(C)c(C(=O)OCCOC)c3c2)cc1	.	.	?	?	10	.
CN(C)c1ccc(-c2ccc3ncnc(N(C)C)c3c2)cc1	.	-3%	0.46µM*	0.37µM*	.	?
CC1(c2cc([N+](=O)[O-])cc([N+](=O)[O-])c2)CC(C)(C)N(C(=O)c2ccccc2)c2ccccc21 (stereo unspecified)	0	0%	23µM*	16µM*	1	-34%
CCOc1ccc(-c2nc(SCC(=O)Nc3nccs3)c(-c3ccc(F)cc3)[nH]2)cc1	.	.	.	.	8	.
CCCNC(=O)CCNC(=O)NCc1nc2c(cnn2-c2ccccc2)c(=O)[nH]1	.	.	.	.	-3	.
COc1cc(-c2noc(C3CCCN(S(=O)(=O)c4cccs4)C3)n2)ccc1OC(C)C (stereo unspecified)	.	.	.	.	-1	.
Cc1cccc(NCc2nc3ccccc3n2Cc2ccccc2)c1	-26	?	15µM*	?	1	1µM*
Nc1nc(Nc2ccccc2F)nc(-c2cc3ccccc3o2)n1	.	.	.	.	14	.
O=C(CNc1cccc(S(=O)(=O)N2CCCC2)c1)Nc1cccc(F)c1	-7	.	-19%	?	-5	.
